# Results from PubChem BioAssay.
# Where “and” joins values, the source holds several entries; their conditions need not be identical. Equal entries are not always repeated. A structure can be active in one record and inactive in another. Calls of active or inactive are those of the source.
# What was measured:
# [1] = system: PRMT1 (protein arginine N-methyltransferase 1); test: PRMT1 binders on small-molecule microarrays, primary screen, biochemical, small-molecule microarray, 635 nm fluorescence (AID 1088); conditions: small-molecule microarray binding, higher = more signal;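 note: binding of Prmt1 protein to compounds spotted on small-molecule microarray slides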
# [2] = yeast growth modulation, basal conditions, primary screen, YJM789 clinical isolate, OD600, 24 h (AID 1089);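 note: growth of clinical yeast isolate S. cerevisiae YJM 789 seeded 1000 cells per well; test concentration not given here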; conditions: S. cerevisiae YJM789 growth, higher = more signal, called active from +8 up or from −8 down
# [3] = fission yeast growth modulation, primary screen, strain 972, OD600, 24 h, no modulator (AID 1090);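 note: basal condition with compound alone and no growth modifier present; test concentration not given here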; conditions: S. pombe 972 growth, higher = more signal, called active from +8 up or from −8 down
# [4] = S. cerevisiae growth modulation with rapamycin, primary screen, strain BY4716, OD600, 96 h (AID 1091); conditions: higher = more signal, called active from +8 up or from −8 down; note: test concentration not given here
# [5] = target: Torsin-1A-interacting protein 2 (Homo sapiens) (UniProt Q8NFQ8); test: LULL1 binders on small-molecule microarray, primary screen, cell lysate, human LULL1 lysate, 635/667 nm fluorescence (AID 1092); conditions: hLULL1 lysate binding, 635 nm fluorescence, higher = more signal;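 note: probe is lysate of COS7 cells overexpressing human LULL1; score merges per-feature 667 nm fluorescence with signal-to-noise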
# Chain of Torsin-1A-interacting protein 2 (Homo sapiens) (Q8NFQ8 whole entry, looked up): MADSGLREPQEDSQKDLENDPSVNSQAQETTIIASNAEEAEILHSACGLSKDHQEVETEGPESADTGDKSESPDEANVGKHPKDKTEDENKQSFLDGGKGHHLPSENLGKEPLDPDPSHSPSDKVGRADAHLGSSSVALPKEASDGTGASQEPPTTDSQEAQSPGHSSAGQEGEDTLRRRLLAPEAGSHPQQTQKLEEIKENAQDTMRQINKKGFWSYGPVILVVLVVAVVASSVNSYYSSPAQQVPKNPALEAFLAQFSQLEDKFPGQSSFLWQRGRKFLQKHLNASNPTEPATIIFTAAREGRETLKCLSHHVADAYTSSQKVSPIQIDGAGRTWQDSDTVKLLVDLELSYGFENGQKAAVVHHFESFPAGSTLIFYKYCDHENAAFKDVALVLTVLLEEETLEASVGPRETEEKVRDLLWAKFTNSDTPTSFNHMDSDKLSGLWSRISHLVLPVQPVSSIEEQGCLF
# [6] = E. coli growth modulation, two-sided OD650, primary screen, E. coli filamentation project, strain DRC41, 24 h (AID 1093); conditions: OD650, 24 h, higher = more signal, called active from +8 up or from −8 down;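 note: MC1000 strain lacking acrAB efflux and sulA so SOS filamentation is blocked; test concentration not given here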
# [7] = small-molecule microarray binders of probe aLefty2, primary screen, biochemical, biotinylated probe, 635/667 nm fluorescence (AID 1094); conditions: higher = more signal;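 note: score merges spot fluorescence near 667 nm with spot signal-to-noise ratio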
# [8] = system: Noggin (protein binding on small-molecule microarray); test: Noggin binders on small-molecule microarray, primary screen, biochemical, 635/667 nm fluorescence (AID 1095); conditions: 635 nm fluorescence, higher = more signal;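 note: score merges 667 nm feature fluorescence with signal to noise over triplicate slides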
# [9] = target: Neurogenic locus notch homolog protein 3 (Homo sapiens) (UniProt Q9UM47); test: NOTCH3 binders on small-molecule microarray, primary screen, biochemical, 635/667 nm fluorescence (AID 1096); conditions: NOTCH3 binding, 635 nm fluorescence, higher = more signal
# Chain of Neurogenic locus notch homolog protein 3 (Homo sapiens) (Q9UM47 whole entry, looked up): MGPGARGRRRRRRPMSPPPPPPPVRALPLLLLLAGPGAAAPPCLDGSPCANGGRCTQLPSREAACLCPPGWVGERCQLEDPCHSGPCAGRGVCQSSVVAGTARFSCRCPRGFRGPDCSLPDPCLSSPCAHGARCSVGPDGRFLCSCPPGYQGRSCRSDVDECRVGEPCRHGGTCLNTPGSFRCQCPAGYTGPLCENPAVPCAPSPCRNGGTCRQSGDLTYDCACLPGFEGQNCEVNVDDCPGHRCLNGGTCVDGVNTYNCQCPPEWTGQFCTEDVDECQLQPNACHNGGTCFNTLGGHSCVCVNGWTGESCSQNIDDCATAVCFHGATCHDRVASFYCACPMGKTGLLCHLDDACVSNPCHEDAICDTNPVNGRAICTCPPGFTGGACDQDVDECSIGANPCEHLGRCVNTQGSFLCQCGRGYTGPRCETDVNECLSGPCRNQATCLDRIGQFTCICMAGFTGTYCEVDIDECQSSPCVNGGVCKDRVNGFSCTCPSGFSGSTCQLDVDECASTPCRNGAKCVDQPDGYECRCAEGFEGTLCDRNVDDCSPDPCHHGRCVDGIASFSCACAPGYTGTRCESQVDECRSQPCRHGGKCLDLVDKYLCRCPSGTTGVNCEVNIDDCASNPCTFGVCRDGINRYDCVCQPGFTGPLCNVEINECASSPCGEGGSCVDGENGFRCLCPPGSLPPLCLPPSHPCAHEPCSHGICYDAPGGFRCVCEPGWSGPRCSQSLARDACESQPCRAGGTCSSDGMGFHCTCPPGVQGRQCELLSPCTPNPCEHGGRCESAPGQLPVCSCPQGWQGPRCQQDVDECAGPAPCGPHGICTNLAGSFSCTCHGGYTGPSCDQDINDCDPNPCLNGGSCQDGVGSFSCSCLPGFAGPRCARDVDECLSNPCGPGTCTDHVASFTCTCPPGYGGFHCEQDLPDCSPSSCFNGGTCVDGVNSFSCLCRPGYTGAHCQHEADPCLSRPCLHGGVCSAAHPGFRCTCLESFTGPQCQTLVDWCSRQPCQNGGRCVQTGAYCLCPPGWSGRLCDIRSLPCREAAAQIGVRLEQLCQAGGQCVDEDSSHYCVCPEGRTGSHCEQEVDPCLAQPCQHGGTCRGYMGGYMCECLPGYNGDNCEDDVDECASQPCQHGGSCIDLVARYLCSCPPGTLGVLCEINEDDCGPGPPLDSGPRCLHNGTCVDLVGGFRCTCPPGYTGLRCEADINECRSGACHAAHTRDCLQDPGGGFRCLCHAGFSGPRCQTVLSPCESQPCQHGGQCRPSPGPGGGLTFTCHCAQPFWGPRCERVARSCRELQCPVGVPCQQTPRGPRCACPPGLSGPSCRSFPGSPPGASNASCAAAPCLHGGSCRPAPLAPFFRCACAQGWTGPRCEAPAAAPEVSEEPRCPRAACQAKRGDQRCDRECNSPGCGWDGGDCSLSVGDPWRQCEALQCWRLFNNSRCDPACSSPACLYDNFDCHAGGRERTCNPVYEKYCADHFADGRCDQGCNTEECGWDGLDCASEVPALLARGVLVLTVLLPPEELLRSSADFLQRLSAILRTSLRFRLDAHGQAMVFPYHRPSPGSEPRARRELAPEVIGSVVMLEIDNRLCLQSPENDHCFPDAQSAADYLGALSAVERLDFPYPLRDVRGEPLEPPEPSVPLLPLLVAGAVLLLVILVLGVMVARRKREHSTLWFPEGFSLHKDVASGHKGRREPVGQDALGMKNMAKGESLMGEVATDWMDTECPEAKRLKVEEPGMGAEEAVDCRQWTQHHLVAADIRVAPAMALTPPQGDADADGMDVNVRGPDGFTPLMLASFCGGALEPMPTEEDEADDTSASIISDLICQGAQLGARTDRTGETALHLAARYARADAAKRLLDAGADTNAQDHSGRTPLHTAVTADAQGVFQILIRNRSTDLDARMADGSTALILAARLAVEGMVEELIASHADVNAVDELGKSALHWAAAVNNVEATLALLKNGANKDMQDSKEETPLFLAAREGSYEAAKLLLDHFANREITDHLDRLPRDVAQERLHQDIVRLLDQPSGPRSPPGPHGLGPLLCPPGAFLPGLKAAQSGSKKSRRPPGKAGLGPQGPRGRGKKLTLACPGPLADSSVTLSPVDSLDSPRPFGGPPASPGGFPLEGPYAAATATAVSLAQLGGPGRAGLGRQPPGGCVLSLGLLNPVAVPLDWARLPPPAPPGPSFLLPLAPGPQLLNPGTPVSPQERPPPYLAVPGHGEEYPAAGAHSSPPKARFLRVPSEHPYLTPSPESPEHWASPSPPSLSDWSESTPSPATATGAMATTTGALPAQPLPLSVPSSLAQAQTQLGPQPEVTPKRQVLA
# [10] = small-molecule microarray binders of probe aEGFR, primary screen, biochemical, biotinylated probe, 635/667 nm fluorescence (AID 1097); conditions: higher = more signal;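 note: probe is a biotinylated anti-EGFR antibody binding compounds printed on slides; score combines fluorescence near 667 nm and signal to noise of each spot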
Structure (SMILES),composite z-score [1],z-score [2],z-score [3],z-score [4],composite z-score [5],z-score [6],composite z-score [7],composite z-score [8],composite z-score [9],composite z-score [10]
C=CCN(C(=O)C(c1cccs1)N(CCOCCO)C(=O)/C=C\C(=O)O)c1ccc(OC)cc1 (stereo not given),-1.56 and -0.685,-2.54 (inactive) and -0.463 (inactive),-0.314 (inactive) and -2.05 (inactive),-1.51 (inactive) and -0.835 (inactive),-1.45 and -0.709,2.74 (inactive) and 2.71 (inactive),-0.25 and -0.299,-0.482 and -1.39,-1.2 and -0.655,-0.172 and -0.316
C=CCN(Cc1ccccc1)C(=O)C1N(CCOCCO)C(=O)C2C(C(=O)O)C3C=CC21O3 (stereo not given),-0.576 and -0.797,-1.93 (inactive) and 0.844 (inactive),-1.52 (inactive) and -0.0833 (inactive),-1.25 (inactive) and 0.225 (inactive),3.27 and 2.73,2.42 (inactive) and 1.4 (inactive),0.22 and 0.141,-3.1 and -1.88,-0.74 and -0.734,-0.323 and -0.278
COC(=O)[C@@]1(Cc2ccccc2)[C@H]2c3cc(C(=O)N(C)C)n(C[C@H](O)CO)c3C[C@H]2CN1C(=O)c1ccccc1,-0.576 and -0.197,0.745 (inactive) and 0.53 (inactive),-0.421 (inactive) and 0.883 (inactive),0.565 (inactive) and 0.696 (inactive),3.69 and 2.3,-0.527 (inactive) and -0.856 (inactive),-0.052 and 0.0305,-0.634 and -0.737,-0.349 and -0.0109,-0.228 and 0.0395
CO[C@H]1COC(=O)[C@H](C)NC(=O)CC=C[C@@H](C)[C@H](OC)COC(=O)CC=C[C@@H]1C,1.4,1.17 (inactive),0.306 (inactive),1.13 (inactive),-0.247,1.3 (inactive),-0.235,1.32,0.164,0.0556
C=CCN(C(=O)C(c1cccs1)N(C(=O)/C=C\C(=O)O)c1ccc(CCO)cc1)C(C)(C)C (stereo not given),-0.417 and -0.231,-0.042 (inactive) and 0.181 (inactive),-0.701 (inactive) and 0.442 (inactive),-0.3 (inactive) and -0.104 (inactive),3.58 and 3.17,0.286 (inactive) and -0.294 (inactive),-0.0964 and -0.116,-2.17 and -1.9,-0.583 and -1.21,-0.106 and -0.209
Cc1ccc(S(=O)(=O)N[C@H]2COC(=O)[C@@H](Cc3ccccc3)NC(=O)[C@@H](C)COC(=O)CC=C[C@@H]2C)cc1,-0.0829 and 1.56,-0.248 (inactive) and -0.666 (inactive),0.209 (inactive) and 0.195 (inactive),-0.342 (inactive) and -0.348 (inactive),-0.872 and 0.969,0.205 (inactive) and 0.134 (inactive),-0.212 and -0.0726,0.3 and 0.541,-0.587 and 0.629,-0.0952 and -0.0661
COC(=O)C1=C(C)N(Cc2ccccc2)C2=C(C(=O)c3ccccc3)[C@H](c3ccccc3)[C@@](O)(C(=O)OC)C(=O)N2[C@@H]1c1ccccc1,0.518 and 0.722,0.504 (inactive) and 0.653 (inactive),-0.413 (inactive) and -0.0902 (inactive),34.6 (active) and 0.863 (inactive),0.886 and 0.23,0.591 (inactive) and 0.311 (inactive),0.0039 and -0.115,0.495 and 0.653,0.858 and 0.808,0.127 and -0.123
CCC[C@@H]1C[C@@]1(CCC)[C@@H](NC(=O)c1ccc(-c2ccccc2)cc1)c1cccc(Cl)c1,-0.13 and -0.434,-0.173 (inactive) and 0.948 (inactive),-12.7 (active) and 1.75 (inactive),-0.86 (inactive) and 1.18 (inactive),0.678 and 3.32,-1.33 (inactive) and -0.003 (inactive),1.07 and 0.266,0.191 and -0.508,-0.585 and 0.419,0.78 and -0.0975
C=CC[C@@H](O)c1ccc(O)c2ccccc12,1.57 and 1.49,-22 (active) and -23.3 (active),-20 (active) and -20.4 (active),6.56 (inactive) and 5.68 (inactive),1.01 and 0.0783,1.92 (inactive) and 0.416 (inactive),-0.0511 and -0.0812,1.1 and 0.869,1.11 and 1.1,0.0153 and -0.0531
C=CCN(C(=O)C(c1cccs1)N(C(=O)/C=C\C(=O)O)c1c(Cl)cccc1CO)c1ccc(OC)cc1 (stereo not given),-0.517 and -1.02,-0.521 (inactive) and 0.247 (inactive),-1.88 (inactive) and -0.83 (inactive),-1.51 (inactive) and -0.982 (inactive),3.16 and 0.422,1.67 (inactive) and -0.311 (inactive),0.018 and 0.522,-3.84 and -2.48,-1.02 and -1.39,-0.238 and -0.121
C=C[C@H](C)[C@@H](O)c1ccc(OCCO)cc1,-0.269 and 0.62,-0.766 (inactive) and 0.227 (inactive),-0.467 (inactive) and -0.537 (inactive),-0.647 (inactive) and 0.024 (inactive),-0.982 and 0.448,0.158 (inactive) and -0.18 (inactive),-0.184 and -0.0816,-0.565 and -0.187,-0.956 and -0.773,-0.403 and -0.216
C=CCN(C(=O)C1N(CCCCCCO)C(=O)C2C(C(=O)O)C3C=CC21O3)C(C)(C)C (stereo not given),-0.334 and -0.47,-0.686 (inactive) and -0.559 (inactive),-1.43 (inactive) and -0.867 (inactive),-0.235 (inactive) and -0.724 (inactive),-0.773 and 2.17,0.137 (inactive) and -0.31 (inactive),-0.231 and -0.0217,-2.53 and -1.64,-0.763 and -1.42,-0.253 and -0.375
C[C@@H]1CC[C@H]2C(=O)N3[C@@H](CC[C@@H](C)[C@@H]3c3ccc(-c4ccco4)cc3)C(=O)N2[C@H]1c1ccc(-c2ccco2)cc1,1.56 and 1.49,-0.0519 (inactive) and -0.0158 (inactive),0.453 (inactive) and -1.28 (inactive),0.849 (inactive) and -0.324 (inactive),2.17 and 0.787,0.196 (inactive) and 0.917 (inactive),0.0935 and 0.525,1.34 and 1.77,1.04 and 1.06,0.0374 and 0.181
COC(=O)C1=C(C)N(Cc2ccccc2)C2=C(C(C)=O)C[C@@](O)(C(=O)OC)C(=O)N2[C@@H]1c1ccccc1,1.55 and -0.0318,-0.762 (inactive) and -2.05 (inactive),-0.987 (inactive) and -1.63 (inactive),-1.32 (inactive) and -0.654 (inactive),1.68 and 0.258,0.528 (inactive) and 0.524 (inactive),-0.195 and -0.331,0.364 and 0.0733,0.729 and -0.153,0.0069 and -0.158
CON(C)C(=O)c1nnc2c3ccccc3n(S(=O)(=O)c3ccc(C)cc3)c2n1,-0.0043 and 1.58,-0.461 (inactive) and 0.111 (inactive),-0.823 (inactive) and -1.05 (inactive),0.171 (inactive) and -0.671 (inactive),1.2 and 1.93,0.155 (inactive) and 0.517 (inactive),-0.0944 and -0.229,0.423 and 0.772,0.233 and 1.04,-0.0238 and -0.171
CC(=O)OC[C@H]1O[C@H](C#CC(C)(C)C)C=C[C@@H]1OC(C)=O,0.975,-0.0789 (inactive),-1.48 (inactive),-0.589 (inactive),1.3,0.459 (inactive),-0.177,0.369,0.695,0.0168
CC(C)OC(=O)C=C1C[C@@H](c2ccccc2)O[C@@H](c2ccccc2)O1,1.5 and 1.54,-0.023 (inactive) and 0.548 (inactive),-4.66 (inactive) and -7.08 (inactive),-0.793 (inactive) and 0.632 (inactive),3.33 and 3.12,0.551 (inactive) and 0.884 (inactive),0.0528 and 0.269,1.09 and 0.798,1.09 and 1.13,0.302 and 0.366
CN1C(=O)C2CC=C([C@H]3Oc4ccccc4S(=O)(=O)N4CCC[C@@H]34)CC2C1=O (stereo not given in full),-0.525 and -1.12,-0.243 (inactive) and 0.235 (inactive),0.0646 (inactive) and 0.0942 (inactive),0.579 (inactive) and 0.0211 (inactive),-0.781 and -0.674,0.108 (inactive) and -0.089 (inactive),-0.163 and -0.0719,-0.487 and 0.281,-0.977 and -1.16,-0.199 and -0.165
CO[C@H]1COC(=O)CC=C[C@H](C)[C@H](OC)COC(=O)[C@@H](C)COC(=O)CC=C[C@@H]1C,0.65 and 1.07,-0.23 (inactive) and -0.132 (inactive),-0.121 (inactive) and -1.49 (inactive),-0.324 (inactive) and -0.586 (inactive),-0.0624 and -0.0356,0.432 (inactive) and 0.839 (inactive),-0.177 and -0.239,0.74 and 1.2,0.327 and 0.287,-0.143 and -0.103
C=CCN(C(=O)C(c1cccs1)N(C(=O)/C=C\C(=O)O)C(C)(C)CO)c1ccc(OC)cc1 (stereo not given),-0.771 and -0.469,-2.87 (inactive) and -2.15 (inactive),-2.09 (inactive) and -2.05 (inactive),-2.57 (inactive) and -1.07 (inactive),2.03 and -0.628,3.5 (inactive) and 2.82 (inactive),0.388 and -0.0519,-1.23 and -1.8,-1.37 and -0.484,-0.24 and -0.151
COc1ccc(O[C@H]2C=C[C@@H](c3ccccc3)O[C@@H]2COC(=O)CCC(C)=NO[C@H](C)c2cn([C@H](CO)Cc3ccccc3)nn2)cc1,0.88 and 0.299,0.479 (inactive) and 0.555 (inactive),0.52 (inactive) and 0.0557 (inactive),0.616 (inactive) and 1.32 (inactive),0.026 and 0.303,0.204 (inactive) and 0.524 (inactive),-0.353 and -0.312,0.393 and 0.795,0.155 and 0.167,0.257 and -0.336
C[C@@H](c1ccccc1)N1C(=O)[C@H]2[C@H]3[C@H](O)[C@H](O)CC(=O)[C@@H]3CC[C@H]2C1=O,0.745,-2.24 (inactive),-0.971 (inactive),-0.727 (inactive),0.775,-0.46 (inactive),-0.0978,0.798,0.82,0.596
